Compound activity: PubChem BioAssay, PCMD
Hits are enriched below; roughly 0.33% of the tested compounds scored in any of these assays.
FXIIa single = inhibitors of human coagulation factor XIIa; actives 0.2% (n = 33,000); inhibition, % at 10 µM; AID 701; P00748; purified human FXIIa, AMC substrate fluorescence, 2 h; in the data active = inhibition above about 30%;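 also: 0% = enzyme with vehicle only and 100% = no enzyme blank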
FXIa single inh = inhibitors of human coagulation factor XIa; P03951; actives 0.3% (n = 33,000); AID 687; purified human FXIa, fluorogenic AMC substrate cleavage; inhibition, % at 10 µM;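 active = inhibition above 40% in the primary screen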;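 also: 0% = enzyme without compound and 100% = blank wells lacking enzyme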
Starred values were filed as active, the others as inactive.

SMILES	FXIIa single	FXIa single inh
O=c1[nH]c(=O)n(CCc2ccccc2)c(O)c1C=NCc1ccc2c(c1)OCO2	4	-1
O=c1cccc2n1CC1CC2CN(S(=O)(=O)c2ccccc2)C1 (centres undefined)	3	42*
O=C(Nc1ccc(F)cc1)N1CC2CC(C1)c1cccc(=O)n1C2 (centres undefined)	-10	-9
